In PubChem BioAssay (NCATS):
Records with an inconclusive call do not appear. The source made the active and inactive calls. Unless noted, calls follow the shape of the dose curve; as a rule, active = well fitted curve in the direction sought with a large enough effect; inconclusive = small, poorly fitted or top-dose-only effect, or another doubt; inactive = no such curve, though single readings can be large; an effect the other way counts as inactive or inconclusive.

Experiments:
[1] = Cell Viability - BJ (AID 421; calls by dose curve;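 also: potency is read from the fitted curve at half-maximal effect; cells exposed to compound for 40 hours at 37 °C before readout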); settings: BJ fibroblast viability, qHTS
Summary of the method: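 Normal human BJ foreskin fibroblasts, 1500/well in complete medium, treated 40 hr at 37 °C. Cellular ATP by CellTiter-Glo luminescence; normalized to DMSO and 100 uM tamoxifen, AC50 from Hill fit.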

[2] = Cell Viability - Jurkat (AID 426;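 active = dose-dependent loss of cell ATP signal giving a full or clear fitted curve, ranked by lower potency value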; also: potency is read from the fitted curve at half-maximal effect); settings: qHTS
Summary of the method: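 Jurkat (clone E6-1, human T-cell leukemia) cells, 5000/well in complete medium, were exposed to compound for 40 hr at 37 °C. Viability was read as intracellular ATP by CellTiter-Glo luminescence; AC50 came from Hill fits of concentration-response data.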

[3] = Cell Viability - Hek293 (AID 427;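 active = compounds whose dose-response curve shows a full or clear partial loss of cell viability, called from curve shape rather than a numeric limit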;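 also: potency is read from the fitted curve at half-maximal effect; cells exposed to compound for 40 hours at 37 °C before reading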); settings: qHTS
Summary of the method: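 HEK293 cells in complete medium were exposed to compound for 40 hr at 37 °C, then cellular ATP was read by CellTiter-Glo luminescence. Data were normalized to DMSO (basal) and 100 uM tamoxifen (100% inhibition), and AC50 came from Hill fits.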

[4] = Cell Viability - HepG2 (AID 433; calls by dose curve;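 also: potency is read from the fitted curve at half-maximal effect; potency for ATP loss meaning cytotoxicity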); settings: qHTS
Summary of the method: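 HepG2 hepatocellular carcinoma cells (1500/well) were treated with compounds for 40 h at 37 °C in complete medium; intracellular ATP was read by CellTiter-Glo luminescence. Data were normalized to DMSO and 100 uM tamoxifen, and AC50 came from Hill fits.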

[5] = Cell Viability - MRC5 (AID 434; calls by dose curve;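 also: potency is read from the fitted curve at half-maximal effect; potency reflects cytotoxicity seen as loss of intracellular ATP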); settings: MRC5 lung fibroblast viability, qHTS
Summary of the method: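 MRC5 normal human lung fibroblasts, 1500 cells/well, exposed to compound for 40 hr at 37 C. Cellular ATP was read by CellTiter-Glo luminescence; data normalized to DMSO and 100 uM tamoxifen, with AC50 from Hill fits.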

[6] = Cell Viability - N2a (AID 540); settings: N2a mouse neuroblastoma cell viability; activity change, negative = cytotoxicity: at 92.2 µM (top of the series);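 also: plate controls were DMSO alone for no effect and tamoxifen control for full effect; nearly all actives have a fitted effect of over 45% in size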
Summary of the method: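 Mouse neuroblastoma N2a cells (1500/well) were preincubated 5 hr at 37 °C, then exposed to compounds for 40 hr at 37 °C in complete medium. Viability was read as intracellular ATP by CellTiter-Glo luminescence; AC50 from Hill fits.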

[7] = Cell Viability - HUV-EC-C (AID 542); settings: HUV-EC-C endothelial cell viability, qHTS; series mostly up to 92.2 µM; also: % is scaled to controls: 0 for no effect and ±100 for the full control effect; nearly all actives have a fitted effect of over 35% in size
Summary of the method: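 HUV-EC-C normal human vascular endothelial cells, 1000 cells/well, pre-incubated 5 hr at 37 °C, then exposed to compounds for 40 hr at 37 °C in complete medium. Viability measured as intracellular ATP by CellTiter-Glo luminescence; AC50 from Hill fits.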

[8] = Cell Viability - Renal Proximal Tubule (AID 545); settings: renal proximal tubule cells viability, primary cells of rat origin; at 91.7 µM (top of the series);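 also: 0% = DMSO only and -100% = 100 µM tamoxifen; nearly all actives have a fitted effect of over 40% in size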
Summary of the method: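 Primary rat renal proximal tubule cells (1000/well) were treated with compounds for 40 hr at 37 °C in complete medium. Intracellular ATP was measured by CellTiter-Glo luminescence, and AC50 values came from Hill-equation fits of concentration-response data.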

[9] = Cell Viability - Mesenchymal (AID 546); settings: mesenchymal cells viability, qHTS; activity change, negative = cytotoxicity: at 91.7 µM (top of the series);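 also: cells exposed to compound for 40 hours before reading; 0% = DMSO only and -100% = 100 µM tamoxifen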
Summary of the method: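 Human kidney mesenchymal cells from normal renal glomeruli, 1000 cells/well, rested 5 hr at 37 °C, then treated 40 hr at 37 °C in complete medium. Cellular ATP read by CellTiter-Glo luminescence; AC50 from Hill-equation fits.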

[10] = qHTS Assay for Identification of Small Molecule Inducers of Hypoxia Response (AID 2120; active = well fitted curve in the direction sought with a large enough effect in the signal ratio, with a control signal flat, not every such curve was filed as active; the % refers to the signal ratio; also: 0% is about no effect); settings: hypoxia response reporter cells, beta-lactamase ratio readout; series mostly up to 104 µM
Summary of the method: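 HRE-beta-lactamase reporter in CellSensor HRE-bla ME-180 cells, 2500 cells/well in Opti-MEM with 0.5% dialyzed FBS; compounds tested as titration series, 17 h at 37 degrees C. CCF4 substrate 2.5 h at room temperature; AC50 from 460/530 nm ratio.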

[11] = biological target: Estrogen receptor (Homo sapiens) (UniProt P03372); assay: qHTS assay for small molecule agonists of estrogen receptor alpha signaling (AID 588514; calls by dose curve;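 also: 0% = vehicle only and 100% = reference agonist; nearly all actives have a fitted effect of over 70% in size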); settings: ER-alpha-UAS-bla HEK293, beta-lactamase ratio, 18 h; series mostly up to 76.8 µM
Estrogen receptor (Homo sapiens), sequence (P03372 whole entry, looked up): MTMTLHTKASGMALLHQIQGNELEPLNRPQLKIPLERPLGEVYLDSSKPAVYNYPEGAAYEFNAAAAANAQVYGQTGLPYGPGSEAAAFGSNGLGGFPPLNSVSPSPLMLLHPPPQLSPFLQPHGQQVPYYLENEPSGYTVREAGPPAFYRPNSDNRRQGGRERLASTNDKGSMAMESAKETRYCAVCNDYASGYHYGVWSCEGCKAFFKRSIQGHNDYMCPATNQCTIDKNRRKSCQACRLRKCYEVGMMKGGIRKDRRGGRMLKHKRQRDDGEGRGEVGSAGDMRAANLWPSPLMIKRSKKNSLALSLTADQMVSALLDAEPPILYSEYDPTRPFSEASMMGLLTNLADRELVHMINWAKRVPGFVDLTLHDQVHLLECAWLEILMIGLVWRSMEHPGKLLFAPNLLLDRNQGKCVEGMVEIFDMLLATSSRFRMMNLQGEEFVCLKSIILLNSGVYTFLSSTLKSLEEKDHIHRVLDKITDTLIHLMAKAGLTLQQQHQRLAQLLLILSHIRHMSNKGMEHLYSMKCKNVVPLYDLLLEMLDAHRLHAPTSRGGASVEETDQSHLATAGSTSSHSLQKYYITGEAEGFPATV
Summary of the method: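 ER-alpha-UAS-bla GripTite HEK 293 cells in medium with 2% charcoal/dextran-treated FBS were treated with compound titrations at 37 C for 18 hrs; beta-lactamase reporter read by CCF4 fluorescence after 2 hrs at RT.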

[12] = biological target: Glucocorticoid receptor (Homo sapiens) (UniProt P04150); assay: qHTS assay for small molecule antagonists of glucocorticoid receptor signaling (AID 588533; active = well fitted inhibition curve with a large enough effect in the signal ratio, with a control signal flat, not every such curve was filed as active; the % refers to the signal ratio;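 also: cells stimulated with 2 nM dexamethasone as agonist; % is scaled to controls: 0 for no effect and ±100 for the full control effect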); settings: HeLa MMTV-bla, GRE beta-lactamase ratio, antagonist mode, 18 h; series mostly up to 76.8 µM
Glucocorticoid receptor (Homo sapiens), sequence (P04150 whole entry, looked up): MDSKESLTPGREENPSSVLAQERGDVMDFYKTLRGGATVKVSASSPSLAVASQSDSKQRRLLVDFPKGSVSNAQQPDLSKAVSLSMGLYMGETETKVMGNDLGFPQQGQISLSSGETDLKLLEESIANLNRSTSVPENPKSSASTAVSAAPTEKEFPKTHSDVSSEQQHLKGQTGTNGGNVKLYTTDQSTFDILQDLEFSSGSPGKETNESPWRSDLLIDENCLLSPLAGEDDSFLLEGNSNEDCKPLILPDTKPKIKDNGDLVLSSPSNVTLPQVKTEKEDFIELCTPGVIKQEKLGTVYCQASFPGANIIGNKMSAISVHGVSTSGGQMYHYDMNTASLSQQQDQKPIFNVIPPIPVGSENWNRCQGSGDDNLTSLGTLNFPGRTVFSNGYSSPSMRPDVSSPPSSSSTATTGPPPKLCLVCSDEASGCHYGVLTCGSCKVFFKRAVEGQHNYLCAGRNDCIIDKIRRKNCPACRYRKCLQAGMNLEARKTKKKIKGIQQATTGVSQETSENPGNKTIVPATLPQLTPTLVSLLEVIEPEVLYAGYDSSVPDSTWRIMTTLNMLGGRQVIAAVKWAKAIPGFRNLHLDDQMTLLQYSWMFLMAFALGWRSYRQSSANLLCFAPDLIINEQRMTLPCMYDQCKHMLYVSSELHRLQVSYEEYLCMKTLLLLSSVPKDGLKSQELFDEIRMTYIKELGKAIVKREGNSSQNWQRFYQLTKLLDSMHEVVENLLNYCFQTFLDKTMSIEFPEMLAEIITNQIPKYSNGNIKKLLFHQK
Summary of the method: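 Antagonist-mode qHTS: compound titrations added to GRE-bla HeLa cells, then dexamethasone 2 nM final; 18 h, 37 C. CCF4 FRET fluorescence normalized to dexamethasone and DMSO; IC50 from Hill fit.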

[13] = biological target: Peroxisome proliferator-activated receptor delta (Homo sapiens) (UniProt Q03181); assay: qHTS assay for small molecule antagonists of peroxisome proliferator-activated receptor delta signaling (AID 588535; active = well fitted inhibition curve with a large enough effect in the signal ratio, with a control signal flat, not every such curve was filed as active; the % refers to the signal ratio); settings: HEK293T PPARd-UAS-bla, beta-lactamase FRET ratio, 18 h; series mostly up to 76.7 µM
Peroxisome proliferator-activated receptor delta (Homo sapiens), sequence (Q03181 whole entry, looked up): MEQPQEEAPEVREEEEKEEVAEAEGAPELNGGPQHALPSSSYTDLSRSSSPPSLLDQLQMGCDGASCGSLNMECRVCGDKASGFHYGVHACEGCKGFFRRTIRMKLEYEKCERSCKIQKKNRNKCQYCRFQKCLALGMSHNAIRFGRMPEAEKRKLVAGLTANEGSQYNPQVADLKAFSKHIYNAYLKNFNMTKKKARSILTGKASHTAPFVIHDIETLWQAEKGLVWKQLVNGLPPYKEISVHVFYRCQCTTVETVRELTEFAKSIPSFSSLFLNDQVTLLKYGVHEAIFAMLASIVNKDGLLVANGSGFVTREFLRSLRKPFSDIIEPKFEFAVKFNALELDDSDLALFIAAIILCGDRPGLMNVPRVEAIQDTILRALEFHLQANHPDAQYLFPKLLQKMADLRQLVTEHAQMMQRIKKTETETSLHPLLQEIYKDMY
Summary of the method: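 Cells were seeded at 4000 per well in assay medium containing 2% charcoal/dextran FBS and held 5 hrs at 37 C. Compounds were then added for 18 hrs. CCF4 substrate was applied for 2 hrs at room temperature before fluorescence reading.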

[14] = qHTS assay for small molecule antagonists of retinoid X receptor alpha signaling (AID 588546; active = well fitted inhibition curve with a large enough effect in the signal ratio, with a control signal flat, not every such curve was filed as active; the % refers to the signal ratio;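 also: cells stimulated with 9-cis-retinoic acid as agonist; % is scaled to controls: 0 for no effect and ±100 for the full control effect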); settings: HEK293T RXRa-UAS-bla, beta-lactamase ratio, antagonist mode; measured here: W530 green channel, cytotoxicity proxy
Summary of the method: (§1)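 Beta-lactamase reporter inhibition, read as CCF4 fluorescence ratio (ex 405, em 460/530 nm) after 2 h at RT. HEK293T UAS-bla cells, 2500/well, were stimulated with 9-cis-RA at 500 or 100 nM final alongside test compound for 18 h at 37 C.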

[15] = biological target: Retinoic acid receptor RXR-alpha (Homo sapiens) (UniProt P19793); assay: as above; settings: HEK293T RXRa-UAS-bla, beta-lactamase ratio, antagonist mode
Retinoic acid receptor RXR-alpha (Homo sapiens), sequence (P19793 whole entry, looked up): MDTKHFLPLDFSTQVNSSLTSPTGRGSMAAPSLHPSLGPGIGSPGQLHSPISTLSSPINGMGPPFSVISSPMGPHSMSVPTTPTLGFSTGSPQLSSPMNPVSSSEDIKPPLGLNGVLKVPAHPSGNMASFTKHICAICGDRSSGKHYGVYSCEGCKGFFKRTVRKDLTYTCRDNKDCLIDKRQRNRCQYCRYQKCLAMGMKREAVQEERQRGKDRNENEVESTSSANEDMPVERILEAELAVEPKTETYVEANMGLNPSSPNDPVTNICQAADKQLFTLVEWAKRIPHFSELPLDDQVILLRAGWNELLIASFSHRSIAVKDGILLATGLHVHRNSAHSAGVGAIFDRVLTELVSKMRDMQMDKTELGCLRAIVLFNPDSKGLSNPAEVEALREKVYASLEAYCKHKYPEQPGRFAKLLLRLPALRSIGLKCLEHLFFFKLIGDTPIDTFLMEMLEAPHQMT
Summary of the method: as §1

[16] = qHTS assay for small molecule activators of the p53 signaling pathway (AID 651743; active = well fitted activation curve with a large enough effect in the signal ratio, not every such curve was filed as active; the % refers to the signal ratio; also: % of control where 0% means no effect); settings: HCT-116 p53RE-bla, beta-lactamase FRET ratio, 16 h; activation: stronger effect = higher value
Summary of the method: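 HCT-116 p53RE-bla, 4,000 cells/well; 5 h settle; cpd/DMSO 16 h, 37 C; LiveBLAzer B/G 2 h RT; fluorescence intensity.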

[17] = qHTS assay for environmental chemicals that activate the Aryl hydrocarbon Receptor (AhR) signaling pathway (AID 651777); settings: 1A2-DRE human hepatoma cells, luciferase, 24 h; activation: stronger effect = higher value; also: nearly all actives have a fitted effect of over 15% in size; also: potency is read from the fitted curve at half-maximal effect; as to activation: % of control where 0% means no effect
Summary of the method: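 Following a 24 hr incubation with test chemicals at 37 C and 5% CO2, 1A2-DRE human hepatoma cells received One-Glo reagent; after 30 min at room temperature, luciferase output reflected CYP1A2 induction via AhR.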

[18] = biological target: Peroxisome proliferator-activated receptor alpha (Homo sapiens) (UniProt Q07869); assay: qHTS assay for small molecule agonists of the peroxisome proliferator-activated receptor alpha (PPARalpha) signaling pathway (AID 651778); settings: PathHunter PPARalpha complementation, chemiluminescence, 6 h; max response: stronger effect = higher value; also: % of control where 0% means no effect
Peroxisome proliferator-activated receptor alpha (Homo sapiens), sequence (Q07869 whole entry, looked up, the tested form may be a part): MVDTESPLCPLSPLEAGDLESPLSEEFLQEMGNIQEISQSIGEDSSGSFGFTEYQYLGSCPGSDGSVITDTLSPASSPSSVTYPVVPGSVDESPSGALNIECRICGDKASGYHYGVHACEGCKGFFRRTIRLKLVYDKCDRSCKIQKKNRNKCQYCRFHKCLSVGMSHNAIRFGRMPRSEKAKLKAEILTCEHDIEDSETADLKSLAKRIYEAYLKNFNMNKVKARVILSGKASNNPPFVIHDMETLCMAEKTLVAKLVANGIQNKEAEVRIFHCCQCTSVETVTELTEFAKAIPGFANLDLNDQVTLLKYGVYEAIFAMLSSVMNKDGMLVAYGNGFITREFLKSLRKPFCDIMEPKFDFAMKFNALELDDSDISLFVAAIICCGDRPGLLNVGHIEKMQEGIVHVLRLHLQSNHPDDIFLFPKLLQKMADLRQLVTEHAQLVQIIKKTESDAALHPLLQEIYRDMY
Summary of the method: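 Enzyme-fragment complementation assay in which ligand-bound PPARalpha translocates and forms an active enzyme that generates chemiluminescence. Cells were plated overnight, exposed to compound for 6 hr at 37 C, and then given detection reagent for 60 min at room temperature.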

[19] = qHTS assay for small molecule agonists of the antioxidant response element (ARE) signaling pathway measured by Nrf2-dependant transcriptional activity - cell viability counter screen (AID 720653; active = well fitted curve in the direction sought with a large enough effect in the repeat runs; an effect the other way counts as inactive or inconclusive; also: % is scaled to controls: 0 for no effect and ±100 for the full control effect); settings: ARE-bla HepG2 viability, CellTiter-Glo ATP luminescence, 16 h; max response: stronger effect = lower value
Summary of the method: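 ARE-bla HepG2 cells treated with compounds for 16 h at 37C; this counter screen measures viability as intracellular ATP by CellTiter-Glo luminescence after 30 min at room temperature.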

[20] = qHTS assay for cell viability of the p53RE-bla HCT-116 cell line (AID 743292); settings: p53RE-bla HCT-116 viability, ATP luminescence, 16 h; series mostly up to 95 µM; also: % is scaled to controls: 0 for no effect and ±100 for the full control effect; nearly all actives have a fitted effect of over 55% in size
Summary of the method: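 After plating at 4,000 cells per well and a 5 h rest at 37 C, HCT-116 cells carrying p53RE-bla received test chemicals in DMSO. Sixteen hours later at 37 C, CellTiter-Glo was added and luminescence recorded following 30 min at room temperature.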

C=CC(=C)CCC=C(C)C
4.75%: max response [14]
inactive: Potency [1] > 92 µM | Potency [2] > 92 µM | Potency [3] > 92 µM | Potency [4] > 92 µM | Potency [5] > 92 µM | activity change, negative = cytotoxicity [6] 5.78% | outcome [7] | activity change, negative = cytotoxicity [8] 6.82% | activity change, negative = cytotoxicity [9] -3.53% | outcome [10] | Potency [11] | Potency [12] | Potency [13] | max response [15] 7.13% | activation [16] 0.0217% | activation [17] 0.322% | max response [18] -1.83% | max response [19] 6.84% | Potency [20]

COc1cc(/C=C/c2ccccc2)oc(=O)c1
active: Potency [17] 7.08 µM
inactive: Potency [1] > 92 µM | Potency [2] > 92 µM | Potency [3] > 92 µM | Potency [4] > 92 µM | Potency [5] > 92 µM | activity change, negative = cytotoxicity [6] 1.71% | outcome [7] | activity change, negative = cytotoxicity [8] -15.2% | activity change, negative = cytotoxicity [9] -9.29% | outcome [10] | Potency [12] | Potency [13] | max response [15] -7.15% | activation [16] -4.84% | max response [18] -1.59% | max response [19] -6.81% | Potency [20]
21.7%: max response [14]

O=C(O)c1ccccc1
inactive: Potency [1] > 92 µM | Potency [2] > 92 µM | Potency [3] > 92 µM | Potency [4] > 92 µM | Potency [5] > 92 µM | activity change, negative = cytotoxicity [6] 6.89% | outcome [7] | activity change, negative = cytotoxicity [8] -3.81% | activity change, negative = cytotoxicity [9] 4.89% | outcome [10] | Potency [11] | max response [15] -3.53% | activation [16] 7.69% | activation [17] 2.1% | max response [18] -2.27% | max response [19] 1.2% | Potency [20]
-4.31%: max response [14]

C=CC(C)(CCC=C(C)C)OC(C)=O (configuration not stated)
inactive: Potency [11] | Potency [12] | Potency [13] | max response [15] -7.97% | activation [16] -1.51% | activation [17] 3.8% | max response [18] -0.802% | max response [19] -13.5% | Potency [20]
-5.27%: max response [14]
